This is an account of results in PubChem BioAssay (NCI).

Each structure is given as a SMILES string. The panel holds about 83,000 compounds, 20% with a hit somewhere; the sample as a whole holds those more often.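 A percent growth of 40 corresponds to 60% growth inhibition; 0 means no net growth; -100 means all cells died. Active threshold: below 10.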 A number with no mark means an inactive call. Active and inactive are the calls of the source.

The assay relates to HL-60(TB) leukemia. Briefly: NCI-60 one-dose screen, 48 h (100 = growth as untreated, 0 = no growth, -100 = all killed). As to conditions: 10 µM unless noted.
`Cc1ccc(C(=O)Nc2ccc(CN3CCN(C)CC3)c(C(F)(F)F)c2)cc1C#Cc1cnc(N)c2ccc(F)cc12`: the growth was -25.4% (active).
With `O=C(Nc1ncc(Cc2ccccc2Cl)s1)c1ccc2c(c1)OCCO2`, the growth was -56.8% (active).
For the molecule `CC1=CC[C@@H]2CC[C@]3(C)[C@H](CC[C@@H]4[C@@]5(C)CCCNC(C)(C)[C@@H]5CC[C@]43C)[C@H]2[C@@H]1C`, the growth was 21.7%.
Consider `CN(C)CC1(C)Cc2ccsc2C1O` (stereo not given), for which the growth is 93%.
The value for `CN1C2CCC1/C(=C\c1ccc(F)cc1)C(=O)/C2=C/c1ccc(F)cc1` was 12.1%.
`CC1=C[C@H]2c3c(c(O)c(O)c4oc(-c5ccccc5)cc(=O)c34)[C@H](c3cc(O)c(O)c4oc(-c5ccccc5)cc(=O)c34)[C@H]2C(C)(C)C1`: the growth was -30.1% (active).
The value for `O=C(Nc1ccc(Cl)cc1Cl)Nc1ccc(-c2cccnc2)cc1N1CCC(CO)CC1` was 6.31% (active); that for `COc1cc(C2=NN(C(C)=O)C(c3ccc(N(C)C)cc3)C2)cc(OC)c1OC` (stereo not given) was 89.6%; that for `Cc1nc(-c2cn3c(n2)-c2ccc(-c4cnn(C(C)(C)C(N)=O)c4)cc2OCC3)n(C(C)C)n1` was 35.7%.
The value for `COc1ccc(/C=C/C(=O)c2ccc(NC(=O)CSc3nnc(-c4cc(-c5ccccc5)nc5ccccc45)n3-c3ccccc3)cc2)cc1` was 95.9%; that for `NCCn1cc(-c2nc(-c3c[nH]c4ncccc34)cs2)c2cc(Br)ccc21` was 51.1%.
For `Cc1cc(N(CCCNc2ccnc3cc(Cl)ccc23)Cc2ccccn2)nc(N2CCCC2)n1`, the growth is 65.8%.
Turning to `COc1ccc(/C=C2\SC(=O)N(Cc3cc(=O)oc4ccc(OC)cc34)C2=O)cc1`, the growth is 90.9%.
On to `CCCOC(=O)Nc1nc2ccc(SCC)cc2s1`, for which the growth is 76.4%.
To `O=C(CO[N+](=O)[O-])Nc1ccc(C(=O)/C=C/c2ccc3c(c2)OCO3)cc1` belongs 73.7%; to `c1ccc(-c2cc(-c3cc(-c4ccccc4)on3)no2)cc1`, 64%; to `Cc1ccc(C2=NNC(c3sc(Cl)nc3Cl)C2)cc1` (stereo not given), 92.7%.
To `O=S(=O)(NCCNc1nccc(-c2c(-c3cccc(O)c3)nc3occn23)n1)c1cccc(F)c1` belongs 76.6%; to `CC(C)Cc1ccc([C@H](C)C(=O)O)cc1`, 92.9%.
To `COc1cc2c(cc1OCCCN1CCN(C(=S)SCCC(C#N)(c3ccccc3)c3ccccc3)CC1)N=C[C@@H]1CCCN1C2=O` belongs 0.178% (active).
With `C=Cc1cnc(Nc2ccc(OC)cc2)nc1NCCCNC(=O)C1CCC1`, the growth was 14.6%.
The value for `CCCCCS(=O)(=O)Nc1ccc(C(=O)O)cc1` was 101%; that for `CNc1ccc(N)cc1` was 109%.
For `CCOC(=O)CNS(=O)(=O)CC(=O)c1ccccc1`, the growth is 102%.
The value for `O=C(Nc1cccc(Cl)c1)Nc1cc2ncncc2cc1OCc1cccc(F)c1` was 7.49% (active); that for `C/C=C1/CN(CCCCC)CC[C@H]1C(=O)c1cc2ccccc2[nH]1` was 90.6%.
The value for `COC(=O)[C@]12CC[C@@H](C)[C@H](C)[C@@H]1C1=CC[C@@H]3[C@@]4(C)C[C@@H](OC(C)=O)[C@H](O)[C@@](C)(COC(C)=O)[C@@H]4[C@H](O)C[C@@]3(C)[C@]1(C)CC2` was -41.6% (active); that for `CCN(CC)CC#CCOC(=O)[C@]1(C)CCC[C@]2(C)c3ccc(C(C)C)cc3CC[C@@H]12` was 63.6%.
The value for `CCOc1cc(N)ccc1C(=O)NCCCN(CC)CC` was 70.2%.
For the molecule `Cc1nn(-c2nc3ccccc3[nH]2)c2c1C(c1ccc3c(c1)OCO3)CC(=O)N2` (stereo not given), the growth was -24.3% (active).
To `N#Cc1nc(-c2ccc(F)cc2)oc1S(=O)(=O)N1CCN(c2ccc(F)cc2)CC1` belongs 52.3%; to `COc1ccc(/C(CS(=O)(=O)c2ccccc2)=N\O)cc1`, 99.5%; to `NC(=O)c1ncn(C2OC(CO)C(O)C2O)n1` (stereo not given), 83.1%.
The value for `CCN(CC)CC#CCOC(=O)[C@]1(C)CCC[C@]2(C)[C@H]3C[C@H]4C(C(C)C)=C[C@]3(CC[C@H]21)[C@@H]1C(=O)CCC(=O)[C@@H]14` was -36.3% (active).
The value for `O=C(N/N=C\c1ccccc1S(=O)(=O)O)N/N=C/c1ccccc1S(=O)(=O)O` was 91.7%; that for `O=C(/C=C/C12c3ccccc3C(c3ccccc31)C1C(=O)N(c3ccccc3)C(=O)C12)c1ccccc1` (stereo not given) was 10.5%.
`O=C(/C=C/c1ccc([N+](=O)[O-])o1)NNC(=O)c1cc2ccccc2cc1O`: the growth is 1.21% (active).
The value for `Cc1ccc2sc3c(NCCCN)nc4ccccc4c3c(=O)c2c1` was -27.1% (active).
To `COc1cc2c3c(n(C4CCN(C)CC4)c(=O)c2cc1OC)-c1cc2c(cc1C3=O)OCO2` belongs 95%; to `C#Cc1ccc(-n2c(/C=C/c3ccc4ccccc4c3)nc3ncccc3c2=O)cc1`, -2.99% (active).
